Reference: PubChem BioAssay (NCATS)
Inconclusive results are not listed. The source made the active and inactive calls. Unless noted, the call rests on the fitted dose curve; in most records, active means well fitted curve in the direction sought with a large enough effect; inconclusive means small, poorly fitted or top-dose-only effect, or another doubt; inactive means no such curve, though single readings can be large; an effect the other way counts as inactive or inconclusive.

Tests used:
[1] = Cell Viability - BJ (AID 421; calls by dose curve;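 further: potency means the concentration at half of the fitted maximal effect; cells exposed to compound for 40 hours at 37 °C before readout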); settings: BJ fibroblast viability, qHTS
In short: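 Quantitative HTS: ATP depletion in BJ cells after 40 hr compound exposure in complete culture medium, detected with CellTiter-Glo; AC50 from standard Hill fits.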

[2] = Cell Viability - Jurkat (AID 426;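 active means dose-dependent loss of cell ATP signal giving a full or clear fitted curve, ranked by lower potency value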; further: potency means the concentration at half of the fitted maximal effect); settings: qHTS
In short: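 Seed 5000 Jurkat E6-1 cells/well; add compound; incubate 40 hr at 37 °C; add CellTiter-Glo; wait 20 min at room temperature; read luminescence. Fit concentration-response with Hill equation for AC50.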

[3] = Cell Viability - Hek293 (AID 427;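 active means compounds whose dose-response curve shows a full or clear partial loss of cell viability, called from curve shape rather than a numeric limit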;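 further: potency means the concentration at half of the fitted maximal effect; cells exposed to compound for 40 hours at 37 °C before reading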); settings: qHTS
In short: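 AC50 values derive from Hill-modelled concentration-response of ATP-based luminescence, normalized between DMSO-only and 100 uM tamoxifen controls. Cells were exposed in complete culture medium for 40 hr at 37 °C before detection.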

[4] = Cell Viability - HepG2 (AID 433; calls by dose curve;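 further: potency means the concentration at half of the fitted maximal effect; potency for ATP loss meaning cytotoxicity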); settings: qHTS
In short: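 HepG2 cells, 1500 per well, treated 40 hr at 37 °C in complete medium; viability from intracellular ATP by CellTiter-Glo luminescence. Normalized to DMSO and 100 uM tamoxifen; AC50 from Hill fit of qHTS concentration-response.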

[5] = Cell Viability - MRC5 (AID 434; calls by dose curve;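 further: potency means the concentration at half of the fitted maximal effect; potency reflects cytotoxicity seen as loss of intracellular ATP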); settings: MRC5 lung fibroblast viability, qHTS
In short: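 qHTS cytotoxicity in human lung fibroblast MRC5 cells; 40 hr treatment, 37 °C; cellular ATP by luciferase luminescence; DMSO = 0%, 100 uM tamoxifen = 100% inhibition; Hill-fit AC50.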

[6] = Cell Viability - SK-N-SH (AID 435; calls by dose curve;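 further: potency means the concentration at half of the fitted maximal effect; compound exposure lasted 40 h at 37 °C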); settings: SK-N-SH neuroblastoma cell viability qHTS
In short: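 SK-N-SH neuroblastoma cells (1500/well) treated 40 h at 37 °C in complete medium; viability read as cellular ATP by CellTiter-Glo luminescence. Normalized to DMSO and 100 uM tamoxifen; AC50 from Hill fits of qHTS concentration-response.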

[7] = Cell Viability - N2a (AID 540); settings: N2a mouse neuroblastoma cell viability; activity change, negative = cytotoxicity: at 92.2 µM (top of the series);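 further: plate controls were DMSO alone for no effect and tamoxifen control for full effect; nearly all actives have a fitted effect of over 45% in size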
In short: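 First, 1500 N2a cells per well incubate 5 hr at 37 °C; next, compounds are added and incubated 40 hr at 37 °C; finally CellTiter-Glo is added and luminescence read after 20 min, with AC50 derived by Hill modeling.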

[8] = Cell Viability - NIH 3T3 (AID 541); settings: NIH 3T3 cell viability, qHTS; activity change, negative = cytotoxicity: at 92.2 µM (top of the series);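 further: plate controls were DMSO alone for no effect and tamoxifen positive control for full effect; nearly all actives have a fitted effect of over 25% in size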
In short: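 AC50 values reflect concentration-dependent loss of intracellular ATP in NIH 3T3 cells after 40 hr treatment in complete culture medium, quantified by luciferase-based luminescence.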

[9] = Cell Viability - HUV-EC-C (AID 542); settings: HUV-EC-C endothelial cell viability, qHTS; series mostly up to 92.2 µM; further: on the % scale 0 is the no-effect control and ±100 the full control effect; nearly all actives have a fitted effect of over 35% in size
In short: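 Decrease in cellular ATP, quantified by luciferase luminescence, reflects toxicity in normal human vascular endothelial HUV-EC-C cells given compound for 40 hr in complete culture medium. Values are AC50s from concentration-response curves.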

[10] = Cell Viability - H-4-II-E (AID 543); settings: H-4-II-E rat hepatoma viability; series mostly up to 92.2 µM; further: on the % scale 0 is the no-effect control and ±100 the full control effect; nearly all actives have a fitted effect of over 35% in size
In short: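 Here, cytotoxicity is measured in the rat hepatoma line H-4-II-E as loss of intracellular ATP after 40 hr compound treatment, detected by luciferase luminescence.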

[11] = Cell Viability - SH-SY5Y (AID 544); settings: SH-SY5Y neuroblastoma cell viability; viability change, negative = cytotoxic: at 92.2 µM (top of the series); further: nearly all actives have a fitted effect of over 55% in size
In short: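 Cytotoxicity is scored as a concentration-dependent fall in intracellular ATP in human SH-SY5Y cells treated 40 hr in complete culture medium. Potency is expressed as AC50 from a Hill equation fit.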

[12] = Cell Viability - Mesenchymal (AID 546); settings: mesenchymal cells viability, qHTS; series mostly up to 91.7 µM;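 further: cells exposed to compound for 40 hours before reading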
In short: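 AC50 values reflect the drop in intracellular ATP in a human kidney mesenchymal line derived from normal glomeruli. Treatment lasts 40 hr at 37 °C in complete medium, and the signal comes from CellTiter-Glo luminescence.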

[13] = Cellular Toxicity (caspase-3) HepG2 (AID 654); settings: HepG2 caspase-3 activation, luminescence; series mostly up to 92.2 µM;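 further: cells exposed to compound for 16 hours before reading; 0% = DMSO alone and 100% = caspase signal from 100 µM tamoxifen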
In short: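 qHTS, HepG2, 1500 cells/well, complete medium; cpd 16 h 37 °C; Caspase-Glo 3/7, 20 min RT; lum. Norm: DMSO vs 100 uM tamoxifen; AC50 Hill fit.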

[14] = Cellular Toxicity (caspase-3) Jurkat (AID 655); settings: Jurkat caspase-3 activation, luminescence; caspase-3 activation: at 92.2 µM (top of the series), DMSO = 0%, tamoxifen = 100%;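 further: cells exposed to compound for 16 h at 37 °C before reading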
In short: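 Jurkat cells (5000/well) in complete medium exposed 16 h at 37 C; caspase-3/7 activity read by Caspase-Glo luminescence after 20 min at room temperature. Normalized to DMSO and 100 uM tamoxifen; AC50 from Hill fits.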

[15] = Cellular Toxicity (caspase-3) HUV-EC-C (AID 656); settings: HUV-EC-C cells, caspase-3 activation (apoptosis), vehicle = 0, 100 µM tamoxifen = 100%; series mostly up to 92.2 µM
In short: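 HUV-EC-C cells (1000/well) in complete medium, compound-treated 16 h at 37 °C; caspase-3/7 activity read by Caspase-Glo 3/7 luminescence. Normalized to DMSO (basal) and 100 uM tamoxifen (100%); AC50 from Hill-equation concentration-response fits.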

[16] = Cellular Toxicity (caspase-3) SHSY5Y (AID 657); settings: SH-SY5Y caspase-3 activation, DMSO zero, 10 µM staurosporine = 100%; series mostly up to 91.7 µM
In short: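 SH-SY5Y human neuroblastoma cells, 1500/well, exposed to compound for 16 hours at 37 °C in complete medium. Caspase-3/7 activity read by Caspase-Glo luminescence after 1 hr at room temperature, normalized to DMSO and 10 uM staurosporine; AC50 from Hill fit.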

[17] = Cellular Toxicity (caspase-3) BJ (AID 658); settings: BJ fibroblasts, luminescence, normalized: DMSO 0%, staurosporine 100%; series mostly up to 91.7 µM
In short: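 Readout: Caspase-Glo 3/7 luminescence increase in BJ cells after 16 hr treatment at 37 °C. Staurosporine and tamoxifen served as positive controls; AC50 values came from Hill modelling of data normalized to DMSO and 10 uM staurosporine.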

[18] = Cellular Toxicity (caspase-3) MRC-5 (AID 659); settings: MRC-5 cells, luminescence, normalized: DMSO 0%, 10 µM staurosporine 100%; series mostly up to 91.7 µM
In short: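 Concentration-dependent caspase 3/7 activation is measured in human normal lung fibroblasts (MRC-5) following 16-hour treatment. AC50 values come from standard Hill-equation modeling of luminescence normalized to DMSO and 10 uM staurosporine.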

[19] = Cell Viability - Renal Proximal Tubule (AID 545); settings: renal proximal tubule cells viability, primary cells of rat origin; series mostly up to 91.7 µM; further: nearly all actives have a fitted effect of over 40% in size
In short: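 Rat renal proximal tubule primary cells, 1000/well, exposed to compounds for 40 hr at 37 °C in complete medium; cellular ATP read by CellTiter-Glo luminescence. AC50 from concentration-response fitted with standard Hill equation.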

[20] = molecular target: Mitogen-activated protein kinase 10 (Mus musculus) (UniProt Q61831); assay: JNK3 AlphaScreen Assay (AID 530; active means well fitted curve in either direction with a large enough effect, not every such curve was filed as active;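 further: kinase came from lysate of stimulated human HepG2 cells; signal reports phosphorylation of biotinylated GST-cJun 1-79 at Ser73 with 10 µM ATP; on the % scale 0 is the no-effect control and ±100 the full control effect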); settings: JNK3 lysate, c-Jun phosphorylation; series mostly up to 57.1 µM
In short: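 Room-temperature AlphaScreen kinase assay; pre-activated HepG2 lysate as JNK3 source, biotin-GST-cJun(1-79) substrate, 10 uM ATP, compound 15 min preincubation.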

C=C(C)C(=O)OC
inactive: Potency [1] > 92 µM | Potency [2] > 92 µM | Potency [3] > 92 µM | Potency [4] > 92 µM | Potency [5] > 92 µM | Potency [6] > 92 µM | activity change, negative = cytotoxicity [7] 2.46% | Potency [8] | Potency [9] | Potency [10] | Potency [11] | Potency [12] | Potency [13] | caspase-3 activation [14] 1.74% | outcome [15] | outcome [16] | outcome [17] | outcome [18]

O=C(Cl)c1ccccc1[N+](=O)[O-]
inactive: Potency [1] > 92 µM | Potency [2] > 92 µM | Potency [3] > 92 µM | Potency [4] > 92 µM | Potency [5] > 92 µM | Potency [6] > 92 µM | activity change, negative = cytotoxicity [7] 0.882% | Potency [8] | Potency [9] | Potency [10] | Potency [11] | Potency [19] | Potency [12] | Potency [13] | caspase-3 activation [14] 0.685% | outcome [16] | outcome [17] | outcome [18]

CCNc1ccccc1
inactive: Potency [1] > 92 µM | Potency [2] > 92 µM | Potency [3] > 92 µM | Potency [4] > 92 µM | Potency [5] > 92 µM | Potency [6] > 92 µM | activity change, negative = cytotoxicity [7] 2.42% | Potency [8] | Potency [9] | Potency [10] | Potency [11] | Potency [12] | Potency [13] | caspase-3 activation [14] 0.137% | outcome [15] | outcome [16] | outcome [17] | outcome [18]

O=[N+]([O-])c1cccc(Cl)c1
inactive: Potency [1] > 92 µM | Potency [2] > 92 µM | Potency [3] > 92 µM | Potency [4] > 92 µM | Potency [5] > 92 µM | outcome [20] | activity change, negative = cytotoxicity [7] -8.23% | Potency [8] | Potency [9] | Potency [10] | Potency [11] | Potency [19] | Potency [12] | Potency [13] | caspase-3 activation [14] -3.2% | outcome [15] | outcome [16] | outcome [17] | outcome [18]

CCNS(=O)(=O)c1ccc(C)cc1
inactive: Potency [1] > 92 µM | Potency [2] > 92 µM | Potency [3] > 92 µM | Potency [4] > 92 µM | Potency [5] > 92 µM | Potency [6] > 92 µM | activity change, negative = cytotoxicity [7] -13.9% | Potency [8] | Potency [9] | Potency [10] | Potency [11] | Potency [19] | Potency [12] | Potency [13] | caspase-3 activation [14] 2.46% | outcome [16] | outcome [17] | outcome [18]

NC(N)=S
inactive: Potency [1] > 92 µM | Potency [2] > 92 µM | Potency [3] > 92 µM | Potency [4] > 92 µM | Potency [5] > 92 µM | outcome [20] | activity change, negative = cytotoxicity [7] 7.78% | Potency [8] | Potency [9] | Potency [10] | Potency [11] | Potency [19] | Potency [12] | Potency [13] | caspase-3 activation [14] 0.321% | outcome [15] | outcome [16] | outcome [17]

c1ccsc1
inactive: Potency [1] > 92 µM | Potency [2] > 92 µM | Potency [3] > 92 µM | Potency [4] > 92 µM | Potency [5] > 92 µM | outcome [20] | activity change, negative = cytotoxicity [7] -9.01% | Potency [8] | Potency [9] | Potency [10] | Potency [11] | Potency [19] | Potency [12] | Potency [13] | outcome [16] | outcome [17] | outcome [18]

NC(=O)c1ccccc1[N+](=O)[O-]
inactive: Potency [1] > 92 µM | Potency [2] > 92 µM | Potency [3] > 92 µM | Potency [4] > 92 µM | Potency [5] > 92 µM | outcome [20] | activity change, negative = cytotoxicity [7] -5.05% | Potency [8] | Potency [9] | Potency [10] | Potency [11] | Potency [19] | Potency [12] | Potency [13] | caspase-3 activation [14] -0.0168% | outcome [16] | outcome [17] | outcome [18]

Nc1cccc(S(=O)(=O)O)c1
inactive: Potency [1] > 92 µM | Potency [2] > 92 µM | Potency [3] > 92 µM | Potency [4] > 92 µM | Potency [5] > 92 µM | Potency [6] > 92 µM | outcome [20] | activity change, negative = cytotoxicity [7] -6.89% | Potency [9] | Potency [10] | Potency [11] | Potency [12] | Potency [13] | outcome [15] | outcome [16] | outcome [17] | outcome [18]

O=C1C=CCCC1
inactive: Potency [1] > 92 µM | Potency [2] > 92 µM | Potency [3] > 92 µM | Potency [4] > 92 µM | Potency [5] > 92 µM | Potency [6] > 92 µM | activity change, negative = cytotoxicity [7] 3.2% | Potency [8] | Potency [9] | Potency [10] | Potency [11] | Potency [19] | Potency [12] | Potency [13] | caspase-3 activation [14] -0.0925% | outcome [15] | outcome [16] | outcome [17] | outcome [18]

CC(=O)OCCC(C)C
inactive: Potency [1] > 92 µM | Potency [2] > 92 µM | Potency [3] > 92 µM | Potency [4] > 92 µM | Potency [5] > 92 µM | outcome [20] | activity change, negative = cytotoxicity [7] -1.72% | Potency [8] | Potency [9] | Potency [10] | Potency [11] | Potency [19] | Potency [12] | caspase-3 activation [14] 0.836% | outcome [15] | outcome [16] | outcome [17] | outcome [18]

Nc1ccccc1S(=O)(=O)O
inactive: Potency [1] > 92 µM | Potency [2] > 92 µM | Potency [3] > 92 µM | Potency [4] > 92 µM | Potency [5] > 92 µM | Potency [6] > 92 µM | activity change, negative = cytotoxicity [7] 4.97% | Potency [8] | Potency [9] | Potency [10] | Potency [11] | Potency [19] | Potency [12] | Potency [13] | caspase-3 activation [14] 1.01% | outcome [15] | outcome [16] | outcome [17] | outcome [18]
